Screen size: about 360,000 compounds; about 2,400 (0.67%) were called active. The list comes from a sample in which actives are over-represented; it also holds similar structures and randomly drawn compounds. Unmarked numbers belong to inactive results.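 Rule for the calls: active = inhibition above about 55% (limit read from the data); inconclusive = no clear call, values can overlap the other calls; inactive = the rest.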
Experiment: LAMP-1 surface exposure blockers, TALL-104 cells – cell-based, flow cytometry, MLPCN library, primary screen (AID 651702)
Conditions: TALL-104 LAMP-1 surface exposure, at 10 µM, stronger effect = higher value, cells stimulated with thapsigargin and PMA
`Cc1nnc(SCC(=O)N2c3ccccc3C(C)(c3ccc(Cl)cc3)CC2(C)C)s1` (configuration not stated) gave an inhibition of -0.3%. With `C=CCn1c(SCc2ccc(Cl)c(Cl)c2)nnc1C(CO)NC(=O)c1ccc(OC)cc1` (configuration not stated) the inhibition was 0.1%. In the case of `Cc1cccc2sc(N(CCCN(C)C)C(=O)CCS(=O)(=O)c3ccccc3)nc12`, the inhibition is reported as 90.8% (active). With `COc1ccccc1N1CCN(c2ccc([N+](=O)[O-])nc2)CC1` the inhibition was -3.5%. For `COC(=O)[C@H](Cc1ccccc1)NC(=O)[C@@H]1C[C@H]1[C@@H](NC(=O)OCc1ccccc1)c1ccccc1`, the inhibition was 106% (active). Compound `COc1ccccc1-c1nc(C(F)(F)F)c(OC)o1` has an inhibition of 1.1%. `O=C(CNCc1ccc(Cl)cc1)Nc1cccc(C(=O)O)c1` gave an inhibition of 2.8%. Work on `OCCNCCOc1ccc(Cl)c(Cl)c1` yielded an inhibition of 6.6%. In the case of `Brc1ccccc1C1Nc2cccc3cccc(c23)N1`, the inhibition is reported as 72.2% (active). For `CC(=O)c1c(C)[nH]c(C(=O)COC(=O)c2cccc(S(=O)(=O)N(C)c3ccccc3)c2)c1C`, the inhibition was 75.4% (active). For `CN(C(=O)CN1CCN(c2cc(-c3ccc(OCc4ccccc4)cc3)ncn2)CC1)c1ccccc1`, the inhibition was -3.7%. In the case of `COc1ccc(CN2CCN(Cc3cn(C)nc3-c3ccccc3)CC2CCO)c(C)c1C` (configuration not stated), the inhibition is reported as 4.6%. With `COc1ccc2c(c1)C(=C(C#N)C#N)C(=O)N2CCc1ccccc1` the inhibition was 97.9% (active). `COc1cc(NC(=O)COC(=O)c2cc(S(=O)(=O)N3CCOCC3)ccc2F)cc(OC)c1` showed an inhibition of -1.4%. `CN(c1ccccc1)S(=O)(=O)c1ccc(C(=O)NCc2cccnc2)cc1` gave an inhibition of -0.5%. `COc1ccc(C2OC(CCc3ccccc3)Cc3[nH]c(=S)[nH]c(=O)c32)cc1` (configuration not stated) gave an inhibition of -3%. In the case of `NC(=S)NN=C1CCCC(C(F)(F)F)C1` (configuration not stated), the inhibition is reported as -3%. In the case of `Cc1ccc2[nH]cc(CCNC(=O)C3CCCCC3)c2c1`, the inhibition is reported as -2.8%. For `Cc1ccccc1CN1C[C@@H]2C[C@@H](c3cn(C)nc3-c3ccccc3)N3CCC[C@@]23C1=O`, the inhibition was 82.4% (active). In the case of `CC(CC(=O)Nc1cc(C(F)(F)F)ccc1Cl)c1ccccc1` (configuration not stated), the inhibition is reported as 83.7% (active). For `Cc1cccc(Nc2nnc(SCC(=O)c3c(N)n(C4CC4)c(=O)[nH]c3=O)s2)c1C`, the inhibition was 0.1%. For `COCCn1c(C)cc(C(=O)COC(=O)/C=C/c2cccc(OC)c2)c1C`, the inhibition was -3.8%. In the case of `CC(=O)N1C[C@@H](CO)[C@@H](N(C)C(=O)c2ccco2)C[C@H]1c1ccccc1`, the inhibition is reported as -2%. With `CCOc1ccc(N2C(=O)CN(c3cccc4ccccc34)C2=S)cc1` the inhibition was -2.1%. Compound `CCOc1cc(/C=N/NC(=O)c2c(C)nc3ccc(Cl)cn23)ccc1O` has an inhibition of 3.8%. For `Cn1c(C(=O)N2CCCC(C(=O)NCc3ccccc3)C2)cc2sccc21` (configuration not stated), the inhibition was -4.6%. For `CCOC(=O)CSc1nc2c(sc(=S)n2CCc2ccccc2)c(=O)n1Cc1ccco1`, the inhibition was 55.7% (active). `CCn1nc(C(=O)NNS(=O)(=O)c2cc(/C=C/C(=O)O)cc(OC)c2OC)c2ccccc2c1=O` gave an inhibition of 1.1%. Work on `CCN1C(=O)[C@H]2[C@@H](c3ccc(SC4CCCCC4)c(OC)c3)N[C@@](Cc3ccccc3)(C(=O)OC)[C@H]2C1=O` yielded an inhibition of -2.9%. In the case of `CCN(CC(=O)Nc1ccccc1C(=O)NC1CC1)Cc1cccs1`, the inhibition is reported as -0.1%. `CCOc1ccc(OCC)c(NC(=O)CSc2nnc(Cn3cnc4ccccc43)n2C)c1` showed an inhibition of 0.1%. Compound `COc1ccc(C)cc1NC(=O)C(OC(=O)c1cccc(S(=O)(=O)N(C)c2ccccc2)c1)c1ccccc1` (configuration not stated) has an inhibition of 0.3%. For `CCOC(=O)C1(C)CCCN(C(=O)c2ccc(F)c(Cl)c2)C1` (configuration not stated), the inhibition was 71.1% (active). `CCc1sc(C(=O)N2CCN(CC(=O)Nc3cccc(F)c3)CC2)cc1C` gave an inhibition of -5.4%. Compound `Cc1c(NC(=O)c2cc(-c3ccc(Cl)s3)nc3ccccc23)c(=O)n(-c2ccccc2)n1C` has an inhibition of 8.8%. In the case of `O=C(Nc1ccccc1)c1cccnc1Nc1ccccc1`, the inhibition is reported as 99.9% (active). With `COc1cc(C(=O)Nc2cc(C(F)(F)F)ccc2N2CCOCC2)ccc1O` the inhibition was -2.1%. With `CC(C)c1ccc(-c2nn[nH]n2)cc1` the inhibition was 21.6%. `Cc1ccccc1CSCCNC(=O)c1ccc(N(C)S(=O)(=O)c2ccccc2)cc1` gave an inhibition of 6.2%. `COc1ccc(S(=O)(=O)N2CCN(CC(=O)N3CCOCC3)CC2)cc1OC` showed an inhibition of -0.5%. `COc1ccc(CCNC(=O)NS(=O)(=O)c2ccc(C)cc2)cc1OC` showed an inhibition of -3.4%. With `Cc1ccc(-c2ccnc3nc(Sc4ncc(C(F)(F)F)cc4Cl)nn23)cc1` the inhibition was 67.5% (active). In the case of `COc1c(C)cc(C(=O)C2CCCN(S(=O)(=O)c3c(C)noc3C)C2)cc1C` (configuration not stated), the inhibition is reported as -1.1%. For `Cc1ccc(-c2cnc(NC(=O)CCC(=O)N(C)Cc3ccccc3)n2C)cc1`, the inhibition was -1.9%. Compound `CCN1C(=O)[C@H]2[C@@H](c3ccc(-c4ccc(OC)cc4)cc3)N[C@@](Cc3ccccc3)(C(=O)OC)[C@H]2C1=O` has an inhibition of -2.6%. Compound `CSCC(NS(=O)(=O)c1ccc(C)cc1)C(=O)O` (configuration not stated) has an inhibition of 1.8%. For `CC(C)CCN1CCN=C1N(C)C`, the inhibition was -1.5%. Compound `CC1CCC(NS(=O)(=O)c2ccc3c(c2)CC(=O)N3)CC1` (configuration not stated) has an inhibition of -3.8%. `COc1ccc2cc(-c3[nH]ncc3CNCCn3nc(C)cc3C)ccc2c1` showed an inhibition of 18.3%. Work on `O=C(CCCN1CCc2[nH]c3ccc(F)cc3c2C1)c1ccc(F)cc1` yielded an inhibition of 38.3%. `Cc1cc(NC(=O)CSc2ncc(C(F)(F)F)cc2Cl)no1` gave an inhibition of 5.6%. Compound `Cc1nc(SCC(=O)c2ccccc2)c([N+](=O)[O-])[nH]1` has an inhibition of 0.6%. Work on `CCOc1cc(/C=N/NC(=O)CN2CCCCC2)ccc1O` yielded an inhibition of 3.8%. Compound `O=C(CN1C(=O)NC2(CCc3ccccc32)C1=O)NC1CCCCC1` (configuration not stated) has an inhibition of -1.5%. Compound `O=C(CCc1nnc2ccc(NCc3ccccc3Cl)nn12)NCC1CCN(C2CCCC2)C1` (configuration not stated) has an inhibition of -2.5%. With `CC(C)(C)NS(=O)(=O)CC12CCC(CC1=O)C2(C)C` (configuration not stated) the inhibition was -2.4%. `Cc1cc(C)cc(N(CC(=O)NCCSCc2ccco2)S(C)(=O)=O)c1` gave an inhibition of -4.7%. `CCOc1ccc(NS(=O)(=O)c2ccc(C(=O)NCC(c3ccccc3OC)N3CCCC3)cc2)cc1` (configuration not stated) showed an inhibition of -1.8%. `CCOc1cnc(-c2c(-c3ccccc3Cl)noc2C)o1` showed an inhibition of 1.2%. For `OC(CN=c1sc2ccccc2n1CC(O)COc1ccccc1)COc1ccccc1` (configuration not stated), the inhibition was 91.1% (active). For `Cc1ccc(NC(=S)N2CCCC(c3ccccc3)=N2)cc1`, the inhibition was 2.5%. `Brc1ccc2c(c1)[C@H]1OCC[C@H]1[C@@H](c1cccs1)N2` showed an inhibition of 1%. In the case of `COc1cccc(CN(C)CC(O)COC(c2ccccc2)c2ccccc2C)c1` (configuration not stated), the inhibition is reported as 60.5% (active). `CC(C)(C)n1nc2c(c1NC(=O)c1cc3ccccc3o1)CSC2` showed an inhibition of 0%. `CCCc1nc(SCC(=O)N2CCCC2)c2c(=O)n(C)c(=O)n(C)c2n1` gave an inhibition of 45.2%. In the case of `COC(=O)[C@@H](Cc1ccccc1)NC(=O)NCCc1ccccc1`, the inhibition is reported as 2.5%. `CCOC(=O)C1CCN(C(=O)CN2C(=O)c3cccnc3Oc3ccc(C)cc32)CC1` showed an inhibition of -4.5%. Work on `CC(=O)c1cccc(-c2cnc3c(NC=O)cc(-c4ccccc4Oc4ccccc4)cn23)c1` yielded an inhibition of 13.9%. In the case of `Cc1cc(C)cc(NC(=O)c2cccc(NC(=O)C3C4CC5OC(=O)C3C5C4)c2)c1` (configuration not stated), the inhibition is reported as -3.6%. For `Cc1cccn2c(CNCC(C)Oc3cccnc3)c(C(=O)N3CCOCC3)nc12` (configuration not stated), the inhibition was -5%. With `CN(c1ccccc1)S(=O)(=O)c1ccc(C(=O)NCCc2ccccc2)cc1` the inhibition was 70.8% (active). `OCCC1CN(Cc2cccn2-c2nccs2)CCN1CCc1ccccc1` (configuration not stated) gave an inhibition of 1.1%. With `CCCCCn1nnnc1C1c2ccccc2C(=O)N1Cc1ccco1` (configuration not stated) the inhibition was -4%. With `COc1cc(Br)c(-c2sc(Nc3ccccc3)n[n+]2-c2ccccc2)cc1OC` the inhibition was -3.6%. Compound `NS(=O)(=O)c1cc(Cl)c(Cl)c(S(N)(=O)=O)c1` has an inhibition of 0.8%. `CCc1ccc(C2N3CC4([N+](=O)[O-])CN2CC([N+](=O)[O-])(C3)C4(C)C)cc1` (configuration not stated) showed an inhibition of -2%. Compound `COc1ccc(S(=O)(=O)N(C)C[C@@H]2Oc3ccc(NS(=O)(=O)c4cn(C)cn4)cc3C(=O)N([C@@H](C)CO)C[C@@H]2C)cc1` has an inhibition of -0.8%. For `CCCCCCCCCCOC(=O)Cn1c(COc2cccc(OC)c2)[n+](C)c2ccccc21`, the inhibition was 63.4% (active). In the case of `CC(C)OC(=O)CC(=O)CC(O)c1cccc([N+](=O)[O-])c1` (configuration not stated), the inhibition is reported as -10.1%. With `CCN1C(=O)[C@H]2[C@@H](c3ccc(-c4ccc(F)cc4)cc3)N[C@@](Cc3ccccc3)(C(=O)OC)[C@H]2C1=O` the inhibition was 97.9% (active). With `COc1ccccc1CCNC(=O)c1c(C)nn(CC(C)C)c1Cl` the inhibition was -1.6%. With `C#CCN1CC(C)/C(=N/O)CC1C` (configuration not stated) the inhibition was 0.9%. In the case of `O=[N+]([O-])/C=C/c1ccc2c(ccn2Cc2ccccc2)c1`, the inhibition is reported as 79.9% (active). For `Cc1cc(=O)cc(C)[nH]1`, the inhibition was -3.9%. `O=C(CCn1nnc2ccccc21)OCC(=O)c1ccc([N+](=O)[O-])cc1` showed an inhibition of -4.6%. For `Cc1nn(-c2ncc(C(F)(F)F)cc2Cl)c(=O)n1-c1ccccc1`, the inhibition was -0.5%. With `COc1ccc(F)cc1C(=O)COC(=O)c1n[nH]c(=O)c2ccccc12` the inhibition was 3.6%. With `Cc1ccc(OCCC(=O)OCC(=O)N2c3ccccc3NC(=O)C2(C)C)cc1` the inhibition was 3.1%. For `CC1Cc2nc(SCC(=O)Nc3ccccc3F)n(C)c(=O)c2S1` (configuration not stated), the inhibition was 3.3%. For `CCCCc1ccc(NC(=S)NCCCN2CCOCC2)cc1`, the inhibition was 67% (active). Work on `CCNC(=O)C1(C)CCCN(C(=O)c2c(C)noc2C)C1` (configuration not stated) yielded an inhibition of -7.3%. For `O=S(=O)(N/N=C\c1cccn1-c1ccccc1)c1ccc2ccccc2c1`, the inhibition was -0.4%.

Source: PubChem BioAssay AID651702 (NMMLSC, 2012)
